From PubChem BioAssay
TTR transcr act – TTR transcription activators in neuroblastoma reporter cells, primary screen, cell-based, luminescence, SH-SY5Y, TTR promoter Gaussia luciferase | activation, % at 16.7 µM | 100% = recombinant luciferase protein wells | 1.3% of 92,000 active;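 active = activation above the mean of all tested compounds plus 3 SD, cut at about 9.5% in these data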;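 note: cells exposed to compounds for one day before reading; 0% = median of all test compound wells on the plate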
HuH7 TTR inh – TTR promoter reporter inhibitors in hepatoma cells, counter-screen for TTR transcription activator project, cell-based, luminescence, HuH7 hepatoma. shares compounds with TTR transcr act. HuH7 TTR promoter-Gaussia luciferase reporter. inhibition, % at 16.7 µM. 4% of 1,100 active;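 active = average inhibition above the solvent-only control wells' mean plus 3 SD, cut at about 15% in these data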;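 note: 0% = cells with DMSO only and 100% = cells with inhibitor control FD; inhibitors lower well luminescence so higher value means more inhibition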
TTR act confirm – TTR transcription activators, retest, confirmation, cell-based, luminescence, SH-SY5Y, triplicate; shares compounds with TTR transcr act; SHSY5Y TTR promoter Gaussia luciferase; 100% = purified Lucia enzyme wells, no cells; activation, % at 16.7 µM; 1,100 tested, under 10 active;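 active = mean activation above a set limit taken from the earlier primary screen, cut at about 11% in these data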;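 note: 0% = DMSO-treated cells and 100% = recombinant Lucia luciferase without cells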
The depositor's hits bear a star. The sample as a whole holds a higher share of hits than the screen did.

SMILES | TTR transcr act | others
O=C(Nc1ccc2c(c1)OCCO2)C1c2ccccc2OCC(=O)N1Cc1cccnc1 (centres undefined) | -1.0
NC1=NC(=O)C(CC(=O)NCc2ccccc2)S1 (centres undefined) | 5.6
Nc1ncnc2c1ncn2[C@@H]1O[C@H](C(=O)NCC2CCN(Cc3ccccc3)CC2)[C@@H](O)[C@H]1O | -0.2
COc1ccc(NC(=O)c2c([N+](=O)[O-])c(C(C)(C)C)nn2C)cc1 | -1.7
CC(C)c1ccccc1NC(=O)CCCC(=O)O | 1.5
COc1ccc(S(=O)(=O)N(C)C[C@@H]2Oc3ccc(NS(C)(=O)=O)cc3C(=O)N([C@@H](C)CO)C[C@H]2C)cc1 | -0.7
Cn1nnnc1-c1cc(Br)ccc1NC(=O)c1ccccc1 | 10.4* | HuH7 TTR inh=-0.1;TTR act confirm=-0.7
COC(=O)[C@]12C[C@H](CC(=O)NCc3ccc(OC)c(OC)c3)C(=O)N(Cc3ccc4c(c3)OCO4)C1=C[C@H](C(C)C)O[C@@H]2C1CC1 | 0.2
CC1CCCC(C)N1C(=O)COC(=O)c1ccc[nH]c1=O (centres undefined) | -2.1
Cc1cc(O)c2c(C)c(CC(=O)N3CCN(C(=O)C4COc5ccccc5O4)CC3)c(=O)oc2c1 (centres undefined) | 9.8* | HuH7 TTR inh=10.3;TTR act confirm=-1.1
O=C(Cc1cccs1)N1CCN(S(=O)(=O)c2ccc(F)c(F)c2)CC1 | 10.3* | HuH7 TTR inh=-11.0;TTR act confirm=0.6
CC1(C)O[C@@H]2[C@H](O1)[C@@H](CO)O[C@H]2n1ccc(=O)[nH]c1=O | 2.6
CCOCCCNC(=O)CN1C(=O)COc2ccc(S(=O)(=O)N3CCCC3)cc21 | 11.4* | HuH7 TTR inh=-11.8;TTR act confirm=-0.1
O=C1[C@H]2[C@@H](c3ccc(Cl)cc3)N3C(=O)N(c4cccc(Cl)c4)C(=O)[C@@]3(Cc3ccccc3)[C@H]2C(=O)N1C1CCCCC1 | 15.7* | HuH7 TTR inh=5.6;TTR act confirm=-0.8
CSc1ccc(CN2CCC(C)(Oc3ccc(-n4ccnc4)cc3)C2)cc1 (centres undefined) | -3.1
C[C@H](CO)N1C[C@H](C)[C@H](CN(C)Cc2ccc(Oc3ccccc3)cc2)Oc2ccc(NC(=O)Nc3cccc4ccccc34)cc2CC1=O | -5.0
Cc1cccc(C(=O)Nc2c(-c3ccccc3)nc3ncccn23)c1 | -0.7
O=C(c1ccccc1)N1CCOC(O)(c2ccccc2)C1c1ccccc1 (centres undefined) | -0.4
Cc1cccc(Cl)c1OCCCN1CCOCC1 | 1.0
O=C(Nc1cccc(C(F)(F)F)c1)OC1CC2CC1[C@H]1CCCCN1[C@H]2Cc1ccccc1 (some centres undefined) | 4.2
COc1ccccc1N1CCN(S(=O)(=O)CCNC(=O)C2CCCC2)CC1 | -0.7
COc1cc(Br)cc(C(=O)N2CCc3ccccc32)c1OC | 0.2
c1ccc(Cn2ccc3ccc(-c4ccc5ccn(Cc6cccc(-c7ccsc7)c6)c5c4)cc32)cc1 | 0.1
O=C(CSc1ccccc1F)NC(=O)c1ccccc1Br | -1.6
COc1ccc(C(=O)N2CCN(C(=O)C3COc4ccccc4O3)CC2)cc1 (centres undefined) | -0.1
SMILES | TTR transcr act | others
CCC(C)C(=O)Nc1ccc(OC)cc1OC (centres undefined) | 0.7
O=C1NC(=O)N(Cc2ccccc2)CC1Br (centres undefined) | -0.1
Cc1cccc(NC(=O)CSc2nnc(NC(=O)c3ccco3)s2)c1 | 11.2* | HuH7 TTR inh=-28.7;TTR act confirm=3.1
COc1ccc(C2C(C(=O)N3CCN(c4ccccc4)CC3)c3ccccc3C(=O)N2C)cc1OC (centres undefined) | 2.0
C=CCOC(=O)C(CO)NC(=O)CCCC(=O)O (centres undefined) | 2.1
O=C(c1ccc(F)cc1)c1cnc(Nc2ccccc2)s1 | 15.0* | HuH7 TTR inh=-5.3;TTR act confirm=0.3
Cc1cc(C)c(NC(=O)COc2cccnc2[N+](=O)[O-])c(C)c1 | -0.8
COC(=O)[C@]12C[C@H](CC(=O)NCc3cccc(C(F)(F)F)c3)C(=O)N(Cc3ccco3)C1=C[C@H](C(C)C)O[C@@H]2C1CC1 | 0.4
COc1ccc(NC(=O)CCNC(=O)c2ccccc2)cc1S(N)(=O)=O | 31.5* | HuH7 TTR inh=-12.1;TTR act confirm=-0.4
Cc1ccc(S(=O)(=O)N2CC(O)CC2C(=O)NCc2ccc3c(c2)OCO3)cc1 (centres undefined) | 14.5* | HuH7 TTR inh=-4.2;TTR act confirm=-0.6
CC(c1ccccc1)n1ccnc1CO (centres undefined) | 1.3
Cc1cc(N2CCN(C(=O)c3ccco3)CC2)n2ncc(-c3ccccc3)c2n1 | -0.4
CC[C@@H]1/C(=C/c2ccccc2)N2C(=O)C[C@@H](c3ccccc3)N=C2N1Cc1ccc(OC)cc1OC | 0.8
Cc1ccc(CNC(=O)COC(=O)[C@@H]2CC(O)CN2S(=O)(=O)c2ccc3c(c2)OCCO3)cc1 (some centres undefined) | 3.5
CC1CN(CC(=O)c2c(N)n(Cc3ccccc3)c(=O)n(C)c2=O)CC(C)O1 (centres undefined) | -1.6
COc1ccccc1N1CCN(C2CCCN(C(=O)CCN3CCCCO3)C2)CC1 (centres undefined) | -1.2
Cc1cccc(C)c1-n1nnnc1C(c1ccnc2ccccc12)N1CCOCC1 (centres undefined) | -1.1
CC(C)(C)[C@H]1C=C(C(=O)O)O[C@@H](OCCCCO)C1 | 1.7
